# PubChem BioAssay
# Activity calls are given as the source filed them.
# Columns and labels:
# [1] = small molecules captured by biotinylated probe aFSTL3 – biochemical, small-molecule microarray, fluorescence 635/667, stem cell growth factor project, primary screen (AID 1064); settings: higher = more signal;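 further: measures binding of the biotinylated anti-FSTL3 antibody to printed compounds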
# [2] = binders from COS7 lysate, DM2A8 probe, primary screen, torsin A project, cell lysate, small-molecule microarray, fluorescence 635/667 (AID 1065); settings: higher = more signal, COS7 lysate expressing mutant human TOR1A
# [3] = small molecules captured by biotinylated probe aFGF2 – biochemical, small-molecule microarray, fluorescence 635/667, stem cell growth factor project, primary screen (AID 1067); settings: higher = more signal;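 further: measures binding of biotinylated aFGF2 protein to printed compounds on slides; z-score merges feature fluorescence and signal-to-noise across triplicate slides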
# [4] = small molecules captured by biotinylated probe aFGF10 – biochemical, small-molecule microarray, fluorescence 635/667, stem cell growth factor project, primary screen (AID 1071); settings: higher = more signal;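 further: score merges 667 nm spot intensity and signal to noise from triplicate slides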
# [5] = target: Neurogenic locus notch homolog protein 2 (Homo sapiens) (UniProt Q04721); experiment: small molecules binding Notch2 protein – biochemical, small-molecule microarray, 635 nm fluorescence, stem cell growth factors, primary screen (AID 1073); settings: higher = more signal
# [6] = target: Pro-neuregulin-1, membrane-bound isoform (Homo sapiens) (UniProt Q02297); experiment: small molecules binding neuregulin-1 protein – biochemical, small-molecule microarray, fluorescence 635/667, psychiatric disease protein project, primary screen (AID 1075); settings: NRG1 binding, 635 nm fluorescence, higher = more signal;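 further: score combines 667 nm spot fluorescence with signal to noise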
# Sequence of Pro-neuregulin-1, membrane-bound isoform (Homo sapiens) (Q02297 whole entry, looked up, the tested form may be a part, canonical isoform): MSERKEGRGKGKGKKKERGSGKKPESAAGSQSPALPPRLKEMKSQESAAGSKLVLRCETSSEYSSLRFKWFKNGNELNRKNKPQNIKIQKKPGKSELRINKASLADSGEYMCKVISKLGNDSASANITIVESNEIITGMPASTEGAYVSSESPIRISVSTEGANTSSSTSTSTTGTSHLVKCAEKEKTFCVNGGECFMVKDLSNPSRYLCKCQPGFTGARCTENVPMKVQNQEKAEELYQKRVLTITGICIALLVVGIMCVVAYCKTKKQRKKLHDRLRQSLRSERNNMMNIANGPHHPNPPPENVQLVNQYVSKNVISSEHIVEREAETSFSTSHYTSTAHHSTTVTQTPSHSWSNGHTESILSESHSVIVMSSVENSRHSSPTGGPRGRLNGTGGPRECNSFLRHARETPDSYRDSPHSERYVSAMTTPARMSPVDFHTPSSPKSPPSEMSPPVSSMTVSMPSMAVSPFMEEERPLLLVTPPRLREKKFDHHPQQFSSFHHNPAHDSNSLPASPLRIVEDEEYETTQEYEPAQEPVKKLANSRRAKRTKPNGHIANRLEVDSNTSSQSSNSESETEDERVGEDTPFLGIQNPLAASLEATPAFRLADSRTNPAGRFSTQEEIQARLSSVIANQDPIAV
# [7] = system: Neuregulin-1 EGF-like domain; experiment: small molecules binding NRG1 EGF domain – biochemical, small-molecule microarray, 635 nm fluorescence, primary screen (AID 1081); settings: higher = more signal;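 further: binding of the protein to compounds printed on small-molecule microarray slides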
# [8] = FRG1 expression reporter modulators in myotubes – cell-based, C2C12 myotubes, firefly/Renilla luciferase, luminescence, FRG1 inhibition for FSHD, primary screen (AID 1084); settings: FRG1 promoter luciferase, higher = more signal, called active from +8 up or from −8 down
# [9] = small molecules captured by biotinylated probe aFST – biochemical, small-molecule microarray, fluorescence 635/667, stem cell growth factor project, primary screen (AID 1086); settings: higher = more signal;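 further: score merges 667 nm fluorescence with signal-to-noise of each printed compound spot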
# [10] = binders of probe aHhip on microarray, primary screen, stem cell growth factor project, biochemical, small-molecule microarray, fluorescence 635/667 (AID 1087); settings: higher = more signal;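 further: score merges spot fluorescence at 667nm with spot signal to noise ratio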
# [11] = system: PRMT1 (protein arginine N-methyltransferase 1); experiment: small molecules binding arginine methyltransferase PRMT1 – biochemical, small-molecule microarray, 635 nm fluorescence, primary screen (AID 1088); settings: higher = more signal;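 further: binding of Prmt1 protein to compounds spotted on small-molecule microarray slides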
# [12] = growth effects on S. cerevisiae YJM789 – YJM789 clinical isolate, OD600, 24 h, basal, primary screen (AID 1089); settings: higher = more signal, called active from +8 up or from −8 down;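 further: growth of clinical yeast isolate S. cerevisiae YJM 789 seeded 1000 cells per well; test concentration not given here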
# [13] = S. pombe growth modifiers, basal conditions – strain 972, OD600, 24 h, no modulator, primary screen (AID 1090);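 further: basal condition with compound alone and no growth modifier present; test concentration not given here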; settings: S. pombe 972 growth, higher = more signal, called active from +8 up or from −8 down
# [14] = budding yeast growth modifiers under rapamycin – strain BY4716, OD600, 96 h, primary screen (AID 1091); further: test concentration not given here; settings: S. cerevisiae BY4716 + rapamycin, higher = more signal, called active from +8 up or from −8 down
# [15] = target: Torsin-1A-interacting protein 2 (Homo sapiens) (UniProt Q8NFQ8); experiment: small molecules binding lysate-expressed LULL1 – cell lysate, human LULL1 lysate, 635/667 nm fluorescence, primary screen (AID 1092); settings: small-molecule microarray, hLULL1 lysate binding, 635 nm fluorescence; higher = more signal;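 further: probe is lysate of COS7 cells overexpressing human LULL1; score merges per-feature 667 nm fluorescence with signal-to-noise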
# Sequence of Torsin-1A-interacting protein 2 (Homo sapiens) (Q8NFQ8 whole entry, looked up): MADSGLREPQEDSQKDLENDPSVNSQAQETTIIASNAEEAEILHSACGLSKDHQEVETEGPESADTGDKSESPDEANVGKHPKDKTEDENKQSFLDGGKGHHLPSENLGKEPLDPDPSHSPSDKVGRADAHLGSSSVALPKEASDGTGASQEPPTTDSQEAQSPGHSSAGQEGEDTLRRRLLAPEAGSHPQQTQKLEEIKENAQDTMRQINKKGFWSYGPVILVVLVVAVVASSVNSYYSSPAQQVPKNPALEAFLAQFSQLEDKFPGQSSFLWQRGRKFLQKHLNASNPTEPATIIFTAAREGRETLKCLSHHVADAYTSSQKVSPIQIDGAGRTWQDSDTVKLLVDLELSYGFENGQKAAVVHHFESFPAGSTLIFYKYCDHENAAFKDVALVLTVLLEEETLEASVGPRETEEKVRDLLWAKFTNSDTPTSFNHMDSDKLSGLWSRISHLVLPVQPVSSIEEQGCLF
# [16] = optical density change of DRC41 E. coli – strain DRC41, OD650, 24 h, E. coli filamentation project, primary screen (AID 1093);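 further: MC1000 strain lacking acrAB efflux and sulA so SOS filamentation is blocked; test concentration not given here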; settings: E. coli DRC41 growth, higher = more signal, called active from +8 up or from −8 down
# [17] = probe aLefty2 binding to arrayed compounds – biochemical, biotinylated probe, 635/667 nm fluorescence, primary screen (AID 1094); settings: small-molecule microarray, higher = more signal;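 further: score merges spot fluorescence near 667 nm with spot signal-to-noise ratio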
# [18] = system: Noggin (protein binding on small-molecule microarray); experiment: small molecules binding Noggin protein – biochemical, 635/667 nm fluorescence, primary screen (AID 1095); settings: 635 nm fluorescence, higher = more signal;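 further: score merges 667 nm feature fluorescence with signal to noise over triplicate slides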
# [19] = target: Neurogenic locus notch homolog protein 3 (Homo sapiens) (UniProt Q9UM47); experiment: small molecules binding NOTCH3 protein – biochemical, 635/667 nm fluorescence, primary screen (AID 1096); settings: small-molecule microarray, 635 nm fluorescence, higher = more signal
# Sequence of Neurogenic locus notch homolog protein 3 (Homo sapiens) (Q9UM47 whole entry, looked up): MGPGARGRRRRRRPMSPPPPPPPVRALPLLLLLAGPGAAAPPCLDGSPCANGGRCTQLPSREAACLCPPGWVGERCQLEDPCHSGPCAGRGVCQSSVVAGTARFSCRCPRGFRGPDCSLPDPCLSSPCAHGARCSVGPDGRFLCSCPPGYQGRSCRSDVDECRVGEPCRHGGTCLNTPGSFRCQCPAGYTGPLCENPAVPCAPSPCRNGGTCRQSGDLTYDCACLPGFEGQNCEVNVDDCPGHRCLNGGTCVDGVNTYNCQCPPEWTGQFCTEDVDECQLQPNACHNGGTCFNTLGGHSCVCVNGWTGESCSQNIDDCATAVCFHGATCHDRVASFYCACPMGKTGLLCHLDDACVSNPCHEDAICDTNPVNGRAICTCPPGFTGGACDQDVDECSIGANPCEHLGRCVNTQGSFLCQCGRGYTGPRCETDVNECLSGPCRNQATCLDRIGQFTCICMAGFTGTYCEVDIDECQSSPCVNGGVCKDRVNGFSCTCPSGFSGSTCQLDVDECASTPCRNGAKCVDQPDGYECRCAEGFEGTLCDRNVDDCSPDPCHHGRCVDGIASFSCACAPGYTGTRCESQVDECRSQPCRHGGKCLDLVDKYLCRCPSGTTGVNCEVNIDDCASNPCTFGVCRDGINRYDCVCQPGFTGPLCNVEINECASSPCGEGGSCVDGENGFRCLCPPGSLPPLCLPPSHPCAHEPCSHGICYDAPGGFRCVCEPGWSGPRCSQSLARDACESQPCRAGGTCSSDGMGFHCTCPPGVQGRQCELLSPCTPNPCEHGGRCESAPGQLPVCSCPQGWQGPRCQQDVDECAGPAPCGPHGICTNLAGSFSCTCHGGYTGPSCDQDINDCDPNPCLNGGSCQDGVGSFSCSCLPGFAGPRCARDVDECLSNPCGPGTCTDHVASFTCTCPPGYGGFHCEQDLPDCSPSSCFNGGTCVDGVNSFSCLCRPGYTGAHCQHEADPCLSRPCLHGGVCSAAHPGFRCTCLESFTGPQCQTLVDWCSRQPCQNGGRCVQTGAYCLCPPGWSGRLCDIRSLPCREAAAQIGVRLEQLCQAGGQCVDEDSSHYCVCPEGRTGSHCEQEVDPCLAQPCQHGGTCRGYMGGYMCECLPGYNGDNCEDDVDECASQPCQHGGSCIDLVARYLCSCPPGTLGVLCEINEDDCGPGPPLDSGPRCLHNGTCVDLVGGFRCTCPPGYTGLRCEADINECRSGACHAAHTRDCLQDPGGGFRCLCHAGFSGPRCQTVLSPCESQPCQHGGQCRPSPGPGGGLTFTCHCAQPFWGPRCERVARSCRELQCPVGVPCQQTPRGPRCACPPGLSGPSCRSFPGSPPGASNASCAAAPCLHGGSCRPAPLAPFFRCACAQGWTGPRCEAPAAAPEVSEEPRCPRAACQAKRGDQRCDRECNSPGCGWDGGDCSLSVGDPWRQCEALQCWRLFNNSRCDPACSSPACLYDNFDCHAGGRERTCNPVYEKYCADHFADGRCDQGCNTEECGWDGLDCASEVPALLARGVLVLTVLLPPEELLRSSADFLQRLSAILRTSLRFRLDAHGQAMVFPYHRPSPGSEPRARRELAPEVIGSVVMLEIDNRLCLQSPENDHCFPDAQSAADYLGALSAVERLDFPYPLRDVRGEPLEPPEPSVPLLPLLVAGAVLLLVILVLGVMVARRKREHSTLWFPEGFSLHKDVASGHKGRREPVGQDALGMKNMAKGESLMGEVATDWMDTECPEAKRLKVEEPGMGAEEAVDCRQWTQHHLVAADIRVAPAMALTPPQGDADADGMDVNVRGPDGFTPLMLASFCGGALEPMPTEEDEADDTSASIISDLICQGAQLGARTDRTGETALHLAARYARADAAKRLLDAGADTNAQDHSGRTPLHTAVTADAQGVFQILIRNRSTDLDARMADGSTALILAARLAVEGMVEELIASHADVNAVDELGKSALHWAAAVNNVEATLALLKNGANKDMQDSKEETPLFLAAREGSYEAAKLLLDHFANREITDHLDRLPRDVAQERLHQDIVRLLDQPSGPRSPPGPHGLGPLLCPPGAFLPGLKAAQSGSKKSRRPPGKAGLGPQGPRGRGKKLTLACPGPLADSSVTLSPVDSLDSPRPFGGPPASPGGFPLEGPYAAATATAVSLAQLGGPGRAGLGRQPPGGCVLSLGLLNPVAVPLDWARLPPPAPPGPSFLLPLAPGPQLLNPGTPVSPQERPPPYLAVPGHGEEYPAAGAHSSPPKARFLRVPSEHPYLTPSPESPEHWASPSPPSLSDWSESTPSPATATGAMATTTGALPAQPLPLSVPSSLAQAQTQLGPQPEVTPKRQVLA
# [20] = probe aEGFR binding to arrayed compounds – biochemical, biotinylated probe, 635/667 nm fluorescence, primary screen (AID 1097); settings: small-molecule microarray, higher = more signal;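 further: probe is a biotinylated anti-EGFR antibody binding compounds printed on slides; score combines fluorescence near 667 nm and signal to noise of each spot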
Compound,composite z-score [1],composite z-score [2],composite z-score [3],composite z-score [4],composite z-score [5],composite z-score [6],composite z-score [7],z-score [8],composite z-score [9],composite z-score [10],composite z-score [11],z-score [12],z-score [13],z-score [14],composite z-score [15],z-score [16],composite z-score [17],composite z-score [18],composite z-score [19],composite z-score [20]
O=C1NC(=O)C2C1C=CC(C(O)c1cccc(O)c1)N2Nc1ccc(Cl)cc1Cl (stereo not given),0.312,0.0528,-0.161,0.0569,1.09,1.08,0.275,0.203 (inactive),0.259,-0.272,-1.24,-0.927 (inactive),0.765 (inactive),0.668 (inactive),0.991,-2.08 (inactive),0.0893,0.115,-0.207,0.012
COc1ccc([Si](C)(C)[C@@H]2[C@@H](CC(=O)N(CCO)Cc3ccccc3)O[C@]3(C(=O)N(Cc4ccc(N5CCC5=O)cc4)c4ccccc43)[C@H]2C)cc1,-0.0664,0.461,-0.0226,0.0667,0.0102,0.695,0.677,-0.192 (inactive),2.26,-0.0267,-0.0625,0.127 (inactive),-0.246 (inactive),1.87 (inactive),0.628,1.31 (inactive),0.536,0.343,-0.0568,-0.199
COC(=O)[C@@]1(Cc2ccccc2)[C@H]2c3cc(C(=O)N4CCCC4)n(Cc4ccc(C(F)(F)F)nc4)c3C[C@H]2CN1C(=O)c1ccccc1,0.356,1.74,0.237,0.747,1.54,1.98,1.37,0.419 (inactive),2.11,0.0858,1.19,-0.461 (inactive),0.449 (inactive),1.98 (inactive),3.64,-0.35 (inactive),0.226,0.073,1.03,0.265
C=C(COC)/C(=C/C[C@H](OC(=O)c1ccncc1)c1ccc(OCCO)cc1)c1cc(C(=O)OC)ccc1OC,-0.139,-0.0024,0.0436,1.08,0.0841,0.358,1.03,-0.992 (inactive),1.42,0.113,1.41,-0.823 (inactive),-1.2 (inactive),-0.649 (inactive),2.28,1.59 (inactive),-0.0337,1.01,1.1,-0.0828
